Assay results from article PMC7862700, “An all-to-all approach to the identification of sequence-specific readers for epigenetic DNA modifications on cytosine”.

How the values were obtained:
Assay in all cases: DAPPL (digital affinity profiling via proximity ligation, sequencing); 10 mM Tris-HCl pH 7.5, 50 mM NaCl, 1 mM DTT, 4% glycerol, room temperature, 30 min; GST-TFs on glutathione beads, 16-mer random dsDNA library, 0.1% formaldehyde crosslink after washing; high values mean tight binding
FLI1 = molecular target: T1, FLI1 (Homo sapiens, UniProt Q01543 1-452); settings: protein: recombinant; tags: N-terminal GST; dsDNA, one strand shown
T1 sequence: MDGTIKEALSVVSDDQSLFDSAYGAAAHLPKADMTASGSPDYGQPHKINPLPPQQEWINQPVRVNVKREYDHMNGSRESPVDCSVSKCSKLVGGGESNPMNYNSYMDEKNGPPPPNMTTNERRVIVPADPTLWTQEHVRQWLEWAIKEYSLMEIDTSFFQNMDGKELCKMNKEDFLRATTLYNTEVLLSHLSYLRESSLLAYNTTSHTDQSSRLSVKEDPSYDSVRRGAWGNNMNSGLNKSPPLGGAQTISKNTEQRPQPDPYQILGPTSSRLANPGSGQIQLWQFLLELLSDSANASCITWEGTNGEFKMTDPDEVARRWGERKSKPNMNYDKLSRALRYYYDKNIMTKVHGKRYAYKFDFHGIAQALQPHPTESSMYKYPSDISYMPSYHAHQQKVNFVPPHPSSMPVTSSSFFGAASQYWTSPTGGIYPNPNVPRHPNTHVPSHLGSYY
Outline: (§1)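 Sequencing on an Illumina NextSeq500 followed washing, crosslinking with 0.1% formaldehyde, proximity ligation (BsaI/T4 ligase, 1 h, 37 °C) and PCR amplification of pools that had been incubated for 30 min at room temperature with 200 nmole of a random double-stranded 16-mer DNA library in Tris/NaCl/DTT/glycerol buffer. Each pool held DNA-barcoded human transcription factors, expressed in yeast as GST fusions and captured on glutathione beads, plus a tag-only sample. Binding signal is a hexamer's read frequency for a factor divided by its frequency in the tag-only sample.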

ELK1 = molecular target: T2, ELK1 (Homo sapiens, UniProt P19419 1-428); settings: protein: recombinant; tags: N-terminal GST; dsDNA, one strand shown
T2 sequence: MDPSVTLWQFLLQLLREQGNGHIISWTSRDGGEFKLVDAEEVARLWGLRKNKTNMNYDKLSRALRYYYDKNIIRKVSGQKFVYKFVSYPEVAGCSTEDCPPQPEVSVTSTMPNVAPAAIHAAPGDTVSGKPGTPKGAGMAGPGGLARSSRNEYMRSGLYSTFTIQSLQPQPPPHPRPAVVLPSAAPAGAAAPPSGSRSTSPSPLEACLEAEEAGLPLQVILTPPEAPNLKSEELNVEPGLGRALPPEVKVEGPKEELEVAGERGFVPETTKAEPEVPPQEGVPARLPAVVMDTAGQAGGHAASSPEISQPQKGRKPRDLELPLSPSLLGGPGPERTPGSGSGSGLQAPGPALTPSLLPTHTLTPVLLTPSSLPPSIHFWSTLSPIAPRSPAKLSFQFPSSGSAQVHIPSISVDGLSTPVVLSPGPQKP
Outline: as §1

GABPA = molecular target: T3, GABPA (Homo sapiens, UniProt Q06546 1-454); settings: protein: recombinant; tags: N-terminal GST; dsDNA, one strand shown
T3 sequence: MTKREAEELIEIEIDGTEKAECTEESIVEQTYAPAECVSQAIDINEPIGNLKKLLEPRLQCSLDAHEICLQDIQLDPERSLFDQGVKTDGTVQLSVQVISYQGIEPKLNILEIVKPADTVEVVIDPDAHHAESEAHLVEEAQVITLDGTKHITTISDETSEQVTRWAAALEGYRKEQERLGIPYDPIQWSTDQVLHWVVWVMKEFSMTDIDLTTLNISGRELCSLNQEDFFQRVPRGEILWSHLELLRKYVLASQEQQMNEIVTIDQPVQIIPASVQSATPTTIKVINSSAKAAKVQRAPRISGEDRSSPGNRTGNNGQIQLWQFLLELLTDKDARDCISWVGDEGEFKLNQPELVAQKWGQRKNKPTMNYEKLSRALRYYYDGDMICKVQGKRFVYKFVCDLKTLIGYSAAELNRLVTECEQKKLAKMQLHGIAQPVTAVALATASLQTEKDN
Outline: as §1

ERG = molecular target: T4, ERG (Homo sapiens, UniProt P11308 1-479); settings: protein: recombinant; tags: N-terminal GST; dsDNA, one strand shown
T4 sequence: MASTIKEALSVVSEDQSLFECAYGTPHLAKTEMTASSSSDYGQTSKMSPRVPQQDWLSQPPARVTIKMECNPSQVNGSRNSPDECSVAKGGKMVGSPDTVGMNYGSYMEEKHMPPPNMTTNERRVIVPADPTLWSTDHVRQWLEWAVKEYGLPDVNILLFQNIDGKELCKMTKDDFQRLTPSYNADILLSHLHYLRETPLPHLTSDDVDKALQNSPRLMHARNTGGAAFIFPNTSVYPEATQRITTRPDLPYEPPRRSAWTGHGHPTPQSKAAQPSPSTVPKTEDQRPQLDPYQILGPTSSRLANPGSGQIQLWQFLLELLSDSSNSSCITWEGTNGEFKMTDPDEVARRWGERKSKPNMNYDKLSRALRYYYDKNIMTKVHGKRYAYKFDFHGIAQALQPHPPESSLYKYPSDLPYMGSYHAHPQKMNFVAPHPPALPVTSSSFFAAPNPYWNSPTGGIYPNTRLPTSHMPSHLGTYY
Outline: as §1

ELF1 = ELF1 (Homo sapiens, UniProt P32519 1-619); settings: protein: recombinant; tags: N-terminal GST; dsDNA, one strand shown
Sequence of ELF1 (P32519 whole entry): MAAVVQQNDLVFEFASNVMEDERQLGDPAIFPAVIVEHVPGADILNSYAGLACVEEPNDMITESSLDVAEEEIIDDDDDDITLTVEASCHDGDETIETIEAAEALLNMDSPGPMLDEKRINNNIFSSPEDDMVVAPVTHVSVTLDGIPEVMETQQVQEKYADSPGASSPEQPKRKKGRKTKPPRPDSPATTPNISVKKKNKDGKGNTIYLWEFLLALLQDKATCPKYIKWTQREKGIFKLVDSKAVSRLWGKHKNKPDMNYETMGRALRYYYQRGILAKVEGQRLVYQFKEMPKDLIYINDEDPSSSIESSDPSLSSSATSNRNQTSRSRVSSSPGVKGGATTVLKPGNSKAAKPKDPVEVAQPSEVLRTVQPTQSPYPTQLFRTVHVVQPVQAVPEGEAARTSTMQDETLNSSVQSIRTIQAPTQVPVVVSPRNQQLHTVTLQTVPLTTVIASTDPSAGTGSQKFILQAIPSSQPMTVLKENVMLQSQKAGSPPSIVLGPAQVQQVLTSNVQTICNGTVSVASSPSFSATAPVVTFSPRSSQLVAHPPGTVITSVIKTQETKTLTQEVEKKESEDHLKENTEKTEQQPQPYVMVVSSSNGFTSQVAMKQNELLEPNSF
Outline: as §1

EHF = molecular target: T5, EHF (Homo sapiens, UniProt Q9NZC4 1-300); settings: protein: recombinant; tags: N-terminal GST; dsDNA, one strand shown
T5 sequence: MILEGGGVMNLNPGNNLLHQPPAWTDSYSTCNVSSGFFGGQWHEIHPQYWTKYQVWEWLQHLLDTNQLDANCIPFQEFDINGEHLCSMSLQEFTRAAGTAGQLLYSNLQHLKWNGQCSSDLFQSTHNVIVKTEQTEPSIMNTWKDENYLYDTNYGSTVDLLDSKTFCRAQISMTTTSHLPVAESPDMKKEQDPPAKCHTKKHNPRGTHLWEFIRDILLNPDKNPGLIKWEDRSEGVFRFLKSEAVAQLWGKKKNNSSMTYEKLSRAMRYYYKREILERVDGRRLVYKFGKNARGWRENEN
Outline: as §1

SPI1 = SPI1 (Homo sapiens, UniProt P17947 1-270); settings: protein: recombinant; tags: N-terminal GST; dsDNA, one strand shown
Outline: as §1

SPIB = SPIB (Homo sapiens, UniProt Q01892 1-262); settings: protein: recombinant; tags: N-terminal GST; dsDNA, one strand shown
Sequence of SPIB (Q01892 whole entry): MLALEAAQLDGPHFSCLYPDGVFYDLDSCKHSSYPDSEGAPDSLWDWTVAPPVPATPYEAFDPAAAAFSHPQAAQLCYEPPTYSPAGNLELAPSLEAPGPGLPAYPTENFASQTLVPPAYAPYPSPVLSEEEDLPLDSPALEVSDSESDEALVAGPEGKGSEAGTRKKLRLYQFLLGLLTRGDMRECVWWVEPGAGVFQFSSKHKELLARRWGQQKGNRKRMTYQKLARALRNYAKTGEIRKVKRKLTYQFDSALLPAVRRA
Outline: as §1

ELK3 = molecular target: T6, ELK3 (Homo sapiens, UniProt P41970 1-407); settings: protein: recombinant; tags: N-terminal GST; dsDNA, one strand shown
T6 sequence: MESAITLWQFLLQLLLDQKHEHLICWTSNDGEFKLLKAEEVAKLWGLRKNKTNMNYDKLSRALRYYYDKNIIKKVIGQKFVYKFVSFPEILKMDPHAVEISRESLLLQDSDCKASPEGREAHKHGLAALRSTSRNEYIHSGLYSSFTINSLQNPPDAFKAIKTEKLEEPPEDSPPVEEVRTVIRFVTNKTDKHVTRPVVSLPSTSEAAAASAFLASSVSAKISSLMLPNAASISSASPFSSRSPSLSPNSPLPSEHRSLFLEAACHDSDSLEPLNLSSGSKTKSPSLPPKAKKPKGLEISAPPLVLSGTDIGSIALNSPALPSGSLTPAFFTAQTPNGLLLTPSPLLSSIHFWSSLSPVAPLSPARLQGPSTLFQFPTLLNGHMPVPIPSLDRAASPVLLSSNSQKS
Outline: as §1

FEV = molecular target: T7, FEV (Homo sapiens, UniProt Q99581 1-238); settings: protein: recombinant; tags: N-terminal GST; dsDNA, one strand shown
T7 sequence: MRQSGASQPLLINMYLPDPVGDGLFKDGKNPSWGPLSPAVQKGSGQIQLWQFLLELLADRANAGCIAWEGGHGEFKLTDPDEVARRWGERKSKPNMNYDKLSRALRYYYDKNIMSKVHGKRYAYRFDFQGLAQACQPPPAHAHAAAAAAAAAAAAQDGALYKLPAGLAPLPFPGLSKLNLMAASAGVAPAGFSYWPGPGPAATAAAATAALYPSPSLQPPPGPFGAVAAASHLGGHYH
Outline: as §1

ETV5 = ETV5 (Homo sapiens, UniProt P41161 1-510); settings: protein: recombinant; tags: N-terminal GST; dsDNA, one strand shown
Sequence of ETV5 (P41161 whole entry): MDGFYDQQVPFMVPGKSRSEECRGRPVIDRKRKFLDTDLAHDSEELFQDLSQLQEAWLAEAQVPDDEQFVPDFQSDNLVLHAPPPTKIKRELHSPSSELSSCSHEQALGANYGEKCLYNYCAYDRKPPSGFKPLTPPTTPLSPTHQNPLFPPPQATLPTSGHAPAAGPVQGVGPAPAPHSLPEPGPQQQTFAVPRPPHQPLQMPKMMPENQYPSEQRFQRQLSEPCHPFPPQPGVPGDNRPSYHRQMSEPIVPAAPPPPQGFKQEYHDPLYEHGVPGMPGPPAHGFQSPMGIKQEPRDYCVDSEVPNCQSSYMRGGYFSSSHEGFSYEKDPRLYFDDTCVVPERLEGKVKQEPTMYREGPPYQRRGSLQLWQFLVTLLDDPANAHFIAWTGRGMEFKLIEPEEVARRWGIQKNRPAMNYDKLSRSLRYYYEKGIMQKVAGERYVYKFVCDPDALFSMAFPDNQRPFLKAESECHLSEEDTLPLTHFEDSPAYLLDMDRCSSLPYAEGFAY
Outline: as §1

HSF1 = HSF1 (Homo sapiens, UniProt Q00613 1-529); settings: protein: recombinant; tags: N-terminal GST; chain copies: 3; dsDNA, one strand shown
Sequence of HSF1 (Q00613 whole entry): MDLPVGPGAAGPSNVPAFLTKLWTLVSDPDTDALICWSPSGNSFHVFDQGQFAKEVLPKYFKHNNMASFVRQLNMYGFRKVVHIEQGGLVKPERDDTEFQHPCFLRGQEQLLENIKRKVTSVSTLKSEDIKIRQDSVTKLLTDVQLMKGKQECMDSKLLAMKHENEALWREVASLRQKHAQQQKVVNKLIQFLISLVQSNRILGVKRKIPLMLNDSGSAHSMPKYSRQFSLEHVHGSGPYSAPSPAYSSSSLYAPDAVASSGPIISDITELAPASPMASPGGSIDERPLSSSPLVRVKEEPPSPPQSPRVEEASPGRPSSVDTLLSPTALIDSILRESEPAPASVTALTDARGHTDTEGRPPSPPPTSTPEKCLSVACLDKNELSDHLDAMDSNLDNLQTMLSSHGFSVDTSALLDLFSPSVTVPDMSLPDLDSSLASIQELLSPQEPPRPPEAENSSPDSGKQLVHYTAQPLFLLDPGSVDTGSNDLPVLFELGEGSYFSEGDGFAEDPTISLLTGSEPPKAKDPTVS
Outline: as §1

SPIC = molecular target: T8, SPIC (Homo sapiens, UniProt Q8N5J4 1-248); settings: protein: recombinant; tags: N-terminal GST; dsDNA, one strand shown
T8 sequence: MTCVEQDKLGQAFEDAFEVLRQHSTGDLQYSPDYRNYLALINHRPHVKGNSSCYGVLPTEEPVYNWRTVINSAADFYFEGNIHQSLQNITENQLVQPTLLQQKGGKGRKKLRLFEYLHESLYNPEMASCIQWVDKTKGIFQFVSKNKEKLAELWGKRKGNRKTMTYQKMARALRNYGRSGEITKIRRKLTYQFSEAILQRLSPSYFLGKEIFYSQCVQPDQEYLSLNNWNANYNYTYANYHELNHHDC
Outline: as §1

ELF4 = ELF4 (Homo sapiens, UniProt Q99607 1-663); settings: protein: recombinant; tags: N-terminal GST; dsDNA, one strand shown
Sequence of ELF4 (Q99607 whole entry): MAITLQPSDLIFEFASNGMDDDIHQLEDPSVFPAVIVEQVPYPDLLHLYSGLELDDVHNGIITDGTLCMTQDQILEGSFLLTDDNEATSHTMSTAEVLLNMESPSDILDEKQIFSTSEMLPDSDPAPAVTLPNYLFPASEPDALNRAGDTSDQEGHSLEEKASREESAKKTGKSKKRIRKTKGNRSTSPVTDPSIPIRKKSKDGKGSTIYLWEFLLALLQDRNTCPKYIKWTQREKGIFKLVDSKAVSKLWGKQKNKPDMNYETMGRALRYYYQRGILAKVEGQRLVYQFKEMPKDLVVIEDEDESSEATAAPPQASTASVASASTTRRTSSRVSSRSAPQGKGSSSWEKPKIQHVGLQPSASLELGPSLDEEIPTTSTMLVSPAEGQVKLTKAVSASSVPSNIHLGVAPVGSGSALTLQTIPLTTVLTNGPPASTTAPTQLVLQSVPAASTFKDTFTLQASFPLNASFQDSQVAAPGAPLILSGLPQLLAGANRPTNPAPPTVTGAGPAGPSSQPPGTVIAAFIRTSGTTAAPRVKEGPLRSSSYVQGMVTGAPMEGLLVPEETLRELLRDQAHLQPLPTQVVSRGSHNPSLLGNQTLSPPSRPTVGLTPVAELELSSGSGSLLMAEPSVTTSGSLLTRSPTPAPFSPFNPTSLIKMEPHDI
Outline: as §1

ELK4 = molecular target: T9, ELK4 (Homo sapiens, UniProt P28324-2 1-405); settings: protein: recombinant; tags: N-terminal GST; dsDNA, one strand shown
T9 sequence: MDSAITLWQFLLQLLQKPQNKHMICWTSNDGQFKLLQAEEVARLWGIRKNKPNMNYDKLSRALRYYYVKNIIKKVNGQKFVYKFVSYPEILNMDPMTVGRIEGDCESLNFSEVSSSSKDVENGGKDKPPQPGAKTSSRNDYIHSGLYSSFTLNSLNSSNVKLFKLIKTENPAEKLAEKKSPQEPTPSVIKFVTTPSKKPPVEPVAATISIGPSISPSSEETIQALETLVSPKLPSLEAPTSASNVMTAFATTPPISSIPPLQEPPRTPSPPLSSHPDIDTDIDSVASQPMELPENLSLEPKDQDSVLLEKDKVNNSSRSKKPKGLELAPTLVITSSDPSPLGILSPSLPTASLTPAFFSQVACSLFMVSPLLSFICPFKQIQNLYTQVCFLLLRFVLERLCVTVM
Outline: as §1

ETV2 = molecular target: T10, ETV2 (Homo sapiens, UniProt O00321 1-342); settings: protein: recombinant; tags: N-terminal GST; dsDNA, one strand shown
T10 sequence: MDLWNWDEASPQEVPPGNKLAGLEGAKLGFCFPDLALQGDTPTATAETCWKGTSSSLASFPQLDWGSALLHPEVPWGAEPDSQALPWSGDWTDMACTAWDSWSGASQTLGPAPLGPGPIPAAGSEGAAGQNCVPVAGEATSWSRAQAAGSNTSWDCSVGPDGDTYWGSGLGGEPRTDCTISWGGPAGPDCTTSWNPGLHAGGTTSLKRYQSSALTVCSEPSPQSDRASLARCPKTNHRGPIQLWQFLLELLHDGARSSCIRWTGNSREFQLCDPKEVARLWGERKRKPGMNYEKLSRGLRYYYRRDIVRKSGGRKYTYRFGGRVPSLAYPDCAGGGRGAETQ
Outline: as §1

ELF3 = molecular target: T11, ELF3 (Homo sapiens, UniProt P78545 1-371); settings: protein: recombinant; tags: N-terminal GST; dsDNA, one strand shown
T11 sequence: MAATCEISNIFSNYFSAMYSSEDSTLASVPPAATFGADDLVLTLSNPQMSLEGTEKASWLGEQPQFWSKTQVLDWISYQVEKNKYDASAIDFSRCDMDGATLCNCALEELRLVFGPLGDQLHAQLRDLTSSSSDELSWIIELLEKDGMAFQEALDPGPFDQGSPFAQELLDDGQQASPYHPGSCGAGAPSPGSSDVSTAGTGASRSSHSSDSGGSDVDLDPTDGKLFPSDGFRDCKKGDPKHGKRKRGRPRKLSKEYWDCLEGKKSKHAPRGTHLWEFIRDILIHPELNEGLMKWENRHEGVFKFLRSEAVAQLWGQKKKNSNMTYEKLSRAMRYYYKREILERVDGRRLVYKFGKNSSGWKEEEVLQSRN
Outline: as §1

CRX = CRX (Homo sapiens, UniProt O43186 1-299); settings: protein: recombinant; tags: N-terminal GST; dsDNA, one strand shown
Sequence of CRX (O43186 whole entry): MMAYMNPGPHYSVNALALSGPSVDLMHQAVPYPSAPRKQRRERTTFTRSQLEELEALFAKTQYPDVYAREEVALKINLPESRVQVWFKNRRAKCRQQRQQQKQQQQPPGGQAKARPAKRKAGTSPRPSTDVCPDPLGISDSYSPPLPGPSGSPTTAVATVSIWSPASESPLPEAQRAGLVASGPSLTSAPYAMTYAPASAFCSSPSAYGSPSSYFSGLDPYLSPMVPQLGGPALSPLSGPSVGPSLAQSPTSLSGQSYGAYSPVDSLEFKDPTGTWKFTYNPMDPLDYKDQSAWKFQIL
Outline: as §1

ETV1 = ETV1 (Homo sapiens, UniProt P50549 1-477); settings: protein: recombinant; tags: N-terminal GST; dsDNA, one strand shown
Sequence of ETV1 (P50549 whole entry): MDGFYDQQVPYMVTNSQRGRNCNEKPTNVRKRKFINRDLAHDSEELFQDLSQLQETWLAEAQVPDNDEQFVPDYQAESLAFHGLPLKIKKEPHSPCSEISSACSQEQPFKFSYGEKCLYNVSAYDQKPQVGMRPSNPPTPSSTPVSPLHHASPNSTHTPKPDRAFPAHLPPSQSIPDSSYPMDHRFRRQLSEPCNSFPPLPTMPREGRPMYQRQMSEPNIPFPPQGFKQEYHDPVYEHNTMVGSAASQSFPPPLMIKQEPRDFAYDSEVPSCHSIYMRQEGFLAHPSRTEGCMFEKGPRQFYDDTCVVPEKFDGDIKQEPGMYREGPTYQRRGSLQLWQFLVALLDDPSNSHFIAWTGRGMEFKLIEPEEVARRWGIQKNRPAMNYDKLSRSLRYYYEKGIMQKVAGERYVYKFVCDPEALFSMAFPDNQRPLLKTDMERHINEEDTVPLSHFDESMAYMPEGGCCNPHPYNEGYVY
Outline: as §1

Sequence: TCCTGC
- binding signal (FLI1): 1.61 fold enrichment (6-mer frequency, TF over GST control)
- binding signal (ELK1): 1.8 fold enrichment (6-mer frequency, TF over GST control)
- binding signal (GABPA): 1.49 fold enrichment (6-mer frequency, TF over GST control)
- binding signal (ERG): 1.68 fold enrichment (6-mer frequency, TF over GST control)
- binding signal (ELF1): 1.66 fold enrichment (6-mer frequency, TF over GST control)
- binding signal (EHF): 1.53 fold enrichment (6-mer frequency, TF over GST control)
- binding signal (SPI1): 1.67 fold enrichment (6-mer frequency, TF over GST control)
- binding signal (SPIB): 1.81 fold enrichment (6-mer frequency, TF over GST control)
- binding signal (ELK3): 1.46 fold enrichment (6-mer frequency, TF over GST control)
- binding signal (FEV): 1.62 fold enrichment (6-mer frequency, TF over GST control)
- binding signal (ETV5): 1.83 fold enrichment (6-mer frequency, TF over GST control)
- binding signal (HSF1): 1.25 fold enrichment (6-mer frequency, TF over GST control)
- binding signal (SPIC): 1.68 fold enrichment (6-mer frequency, TF over GST control)
- binding signal (ELF4): 1.56 fold enrichment (6-mer frequency, TF over GST control)
- binding signal (ELK4): 1.36 fold enrichment (6-mer frequency, TF over GST control)
- binding signal (ETV2): 1.49 fold enrichment (6-mer frequency, TF over GST control)
- binding signal (ELF3): 1.75 fold enrichment (6-mer frequency, TF over GST control)
- binding signal (CRX): 1.26 fold enrichment (6-mer frequency, TF over GST control)
- binding signal (ETV1): 1.6 fold enrichment (6-mer frequency, TF over GST control)
